# Assay results: ChEMBL document CHEMBL3988442, “University of Dundee, Small-Polar-MMV Screening Library” (2021)
# The whole screen tested about 48,000 compounds, of which about 13,000 (27%) showed an effect of 50% or more. Some of the results follow.
# Tested on: Wolbachia pipientis
# Test: Anti-Wolbachia Cell-Based Screen
# Type: functional
# Design: scale not given: in the data most compounds retested in dose-response had high values
# Conditions: 5 µM
row,Structure (SMILES),Percent Effect
1,N#CC1(c2ccccc2)CCN(C(=O)C2CCCN(C(N)=O)C2)CC1 (configuration not stated),6.737%
2,Cc1cccc(CN2CC[C@@H]3[C@@H]2CCN3Cc2cccs2)n1.O=C(O)C(F)(F)F.O=C(O)C(F)(F)F,102.2%
3,CCC(CC)CN1CCC2(CCCN(c3ncccn3)C2)C1 (configuration not stated),-25.35%
4,CN1CC[C@@H]2OC[C@H](C(=O)N(C)Cc3ccccn3)C[C@@H]2C1.O=C(O)C(F)(F)F.O=C(O)C(F)(F)F,91.38%
5,CNC(=O)c1ccc2c(c1)C1(CCN(CC3CC3)CC1)C(=O)N2.O=C(O)C(F)(F)F,108.4%
6,Cc1noc(C)c1CN1C[C@H]2CNC[C@H]2C1,94.55%
7,COCCn1c(C(=O)NCc2n[nH]c(C)n2)cc2ccccc21,-4.273%
8,CC(C)=CCN1C[C@H]2CC[C@@H]1CN(Cc1cc(=O)[nH]c(=O)[nH]1)C2,7.172%
9,O=C(O)C(F)(F)F.O=C(O)C(F)(F)F.c1ccc(CO[C@@H]2C[C@H]3CN(c4ncccn4)CCN3C2)cc1,2.223%
10,CCN1CC(=O)NCC12CCN(C(=O)c1ccno1)C2.O=C(O)C(F)(F)F (configuration not stated),-6.47%
11,Cc1ncsc1CN1C[C@H](OCc2ccncc2)[C@H]2OCCC[C@H]21.O=C(O)C(F)(F)F.O=C(O)C(F)(F)F,-13.88%
12,O=S1(=O)C[C@@H]2[C@H](C1)N(Cc1ccoc1)CCN2Cc1ccncc1,-1.69%
13,O=C(O)C(F)(F)F.OCCN1CCOC2(CCCN(c3ncc(F)cn3)C2)C1 (configuration not stated),13%
14,Cc1cc(CN2CC[C@H]3[C@H]2CCN3C)oc1C.O=C(O)C(F)(F)F.O=C(O)C(F)(F)F,2.968%
15,Cc1noc(C)c1CN1CCOCC12CCN(c1nccs1)CC2.O=C(O)C(F)(F)F,98.18%
16,CCCN1C[C@H]2CC[C@@H]1CN(C(=O)Cn1c(C)cc(C)nc1=O)C2,-4.771%
17,O=C(O)C(F)(F)F.O=C(O)C(F)(F)F.c1cc(CO[C@@H]2CN(Cc3ccoc3)[C@@H]3CCCO[C@@H]32)ccn1,101.1%
18,O=C(NCc1ccccn1)[C@]12COC[C@H]1CN(Cc1ccsc1)C2.O=C(O)C(F)(F)F.O=C(O)C(F)(F)F,103%
19,CC(=O)N1CCC2(CCN(CC(C)C)C2)C1 (configuration not stated),-12.71%
20,O=C(C[C@@H]1COC[C@H]2CN(Cc3cccnc3)C[C@@H]12)N1CCCC1.O=C(O)C(F)(F)F.O=C(O)C(F)(F)F,109.1%
21,CC(=O)c1cc(CC(=O)N2CCN(CCOc3ccccc3)CC2)cs1,-5.45%
22,CC(C)n1[nH]c(=O)c2c1NC(=O)CSC2c1ccc(OCC(N)=O)cc1 (configuration not stated),116.2%
